{
  "source": "PubChem BioAssay (NCATS)",
  "note": "Inconclusive results are not listed. Active and inactive are the calls of the source. Calls come from the whole dose curve; as a rule, active = well fitted inhibition curve with a large enough effect; inconclusive = small, poorly fitted or top-dose-only effect; inactive = flat fitted curve, though single readings scatter. % is set by controls: 0 for no effect and ±100 for the full control effect; potency is the fitted concentration of half-maximal effect.",
  "data": [
    {"system": "CRL-7250", "experiment": "Cytotoxic Profiling of Annotated Libraries Using Quantitative High-Throughput Screening (AID 1296008); note: nearly all actives have a fitted effect of over 60% in size", "settings": "Five cell lines viability, CellTiter-Glo ATP luminescence, 48-72 h; max response: active compounds read low", "how_it_was_run": "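Cells exposed to compounds for 48 or 72 hr at 37 degrees Celsius. Viability read as ATP-coupled luminescence with CellTiter-Glo after 10 min at room temperature.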", "values": [
      {"smiles": "CC1=CC(=O)[C@@H](O)[C@@]2(C)C1C[C@H]1OC(=O)[C@H](O)[C@@]3(O)[C@@H](C)[C@@H](O)[C@H](O)C2[C@@]13C", "note": "(some centres undefined)", "Potency": "2.86 µM (active)"},
      {"smiles": "CN(Cc1cccc(-c2ccncc2)c1)C(=O)Oc1ccc(-c2ccc(C(N)=O)cc2)cc1", "outcome": "inactive"},
      {"smiles": "CN(C(=O)C(c1ccccc1)c1ccccc1)[C@H](CN1CC[C@H](O)C1)c1ccccc1", "outcome": "inactive"},
      {"smiles": "Fc1cc(F)c2c(c1)C1C=CCC1C(c1cccnc1)N2", "note": "(centres undefined)", "Potency": "5.8 µM (active)"},
      {"smiles": "C/C=C(\\C)C(=O)OC1CC2C(CC=C3CC(OC4CC(OC)C(OC5CC(OC)C(OC6CC(OC)C(OC7CC(OC)C(O)C(C)O7)C(C)O6)C(C)O5)C(C)O4)CCC32C)C2(O)CCC(C(C)=O)C12C", "note": "(centres undefined)", "max response": "-2.08% (inactive)"},
      {"smiles": "CN=C(NS(=O)(=O)c1ccc(Cl)cc1)N1C[C@H](c2ccccc2)C(c2ccc(Cl)cc2)=N1", "outcome": "inactive"},
      {"smiles": "COC1CC(O[C@H]2CC[C@@]3(C)C(CCC4C3CC[C@]3(C)C(C5=CC(=O)OC5)CCC43O)C2)OC(C)C1OC1OC(COC2OC(CO)C(O)C(O)C2O)C(O)C(O)C1O", "note": "(some centres undefined)", "Potency": "0.693 µM (active)"},
      {"smiles": "C[C@@H]1O[C@@H](OC2CCC3(C=O)C(CCC4C3CCC3(C)C(C5=CC(=O)OC5)C(O)CC43O)C2)[C@H](O)[C@H](O)[C@H]1O[C@@H]1O[C@H](CO)[C@@H](O)[C@H](O)[C@H]1O", "note": "(some centres undefined)", "Potency": "3.06 µM (active)"},
      {"smiles": "Cc1c(N[C@@H](c2nnc(-c3ccc(C#N)cc3)o2)[C@H](C)O)ccc(C#N)c1Cl", "outcome": "inactive"},
      {"smiles": "CC12CCC3C(C1)c1c(cc(O)c(C(=O)c4ccccc4)c1OC3(C)C)O2", "note": "(centres undefined)", "outcome": "inactive"},
      {"smiles": "C=C1C(=O)CC2OC2(C)CC2OC(=O)C(=C)C2C(O)C1OC(=O)/C(C)=C\\C", "note": "(centres undefined)", "Potency": "10.1 µM (active)"},
      {"smiles": "CN1C(=O)[C@@H](Cc2c[nH]c3ccccc23)N=C(c2ccccc2F)c2ccccc21", "outcome": "inactive"},
      {"smiles": "CCCCCCC1C(=O)O[C@H](C)[C@H](NC(=O)c2cccc(NC=O)c2O)C(=O)O[C@@H](C)[C@@H]1OC(=O)CC(C)C", "note": "(some centres undefined)", "Potency": "0.58 µM (active)"},
      {"smiles": "C=C(C)[C@@]12O[C@@H]1[C@@]1(C)C(=CC2=O)CC[C@@H](OC(C)=O)[C@@H]1C", "Potency": "6.51 µM (active)"},
      {"smiles": "c1ccc([C@@H]2C[C@H]2NC2CCNCC2)cc1", "max response": "-8.87% (inactive)"},
      {"smiles": "CC(C)[C@H]1OC(=O)[C@H](Cc2ccccc2)N(C)C(=O)[C@@H](C(C)C)OC(=O)[C@H](Cc2ccccc2)N(C)C(=O)[C@@H](C(C)C)OC(=O)[C@H](Cc2ccccc2)N(C)C1=O", "Potency": "4.85 µM (active)"},
      {"smiles": "CC[C@H](O)[C@@H](C)[C@H]1O[C@@H]1C[C@H](C)/C=C/C=C(\\C)[C@H]1OC(=O)C[C@H](O)CC[C@@](C)(O)[C@@H](OC(C)=O)/C=C/[C@@H]1C", "Potency": "0.0164 µM (active)"},
      {"smiles": "C=C1C2(C)CC3C(C)(O)C4=CC(=O)OC(C)(C)C4=CCC3(C)C13C(=O)OC(C)C3(O)C2=O", "note": "(centres undefined)", "max response": "-8.29% (inactive)"},
      {"smiles": "CN(C)[C@@H]1C(=O)C(C(N)=O)=C(O)[C@@]2(O)C(=O)C3=C(O)c4c(O)ccc(Cl)c4[C@@](C)(O)C3C[C@@H]12", "note": "(some centres undefined)", "max response": "-6.15% (inactive)"},
      {"smiles": "CC(=O)O[C@H]1C[C@]2(O)[C@@H]3CC[C@@H]4C[C@@H](O)CC[C@]4(C)[C@H]3CC[C@]2(C)[C@H]1c1ccc(=O)oc1", "Potency": "0.0517 µM (active)"},
      {"smiles": "CN1CCC2=C(C1)c1ccccc1Cc1ccccc12", "outcome": "inactive"},
      {"smiles": "C=C(C)C(=O)O[C@H]1[C@@H]2[C@H](C)C(=O)O[C@@H]2C[C@@H](C)[C@@H]2C=CC(=O)[C@]21C", "Potency": "2.86 µM (active)"},
      {"smiles": "CCOc1ccc(Oc2ccc(OCc3cc(F)ccc3F)cc2)c(N)c1", "outcome": "inactive"},
      {"smiles": "CCN1C[C@]2(COC)CC[C@H](O)[C@@]34C5C[C@@H]6[C@@H](OC)C[C@@](OC(C)=O)(C5[C@@H]6OC(C)=O)[C@H]([C@H](OC)C23)[C@@H]14", "note": "(some centres undefined)", "max response": "0.922% (inactive)"},
      {"smiles": "CC(C)[C@H](NC(=O)c1nn(Cc2ccc(F)cc2)c2ccccc12)C(N)=O", "max response": "-7.52% (inactive)"},
      {"smiles": "CCCN(CCC)[C@@H]1CCc2ccc3[nH]c(C#N)cc3c2C1", "outcome": "inactive"},
      {"smiles": "Cc1ccc2c(c1)[C@H]1CN(C)CC[C@H]1N2C(=O)CSc1nnnn1-c1ccc(Cl)cc1", "max response": "0.988% (inactive)"},
      {"smiles": "COC1CCCC(C)OC(=O)Cc2cc(O)cc(O)c2C(=O)C1", "note": "(centres undefined)", "Potency": "14.3 µM (active)"},
      {"smiles": "C[C@]12CC[C@H](O)C[C@@H]1CC[C@@H]1[C@@H]2CC[C@]2(C)C(=O)CC[C@@H]12", "max response": "-5.26% (inactive)"}
    ]}
  ]
}
